Assay results taken from the supplement of paper PMC8728848.
Only a selection was taken, and the strongest signals are over-represented in it overall.

Tests used:
Test in all cases: glycan array binding signal (z-score within array); higher = stronger binding
Conditions in all cases: glycan notation: IUPAC condensed, linker removed
[1] = system: Fuc(a1-3)[Gal(b1-4)]GlcNAc(b1-2)Man(a1-3)[Fuc(a1-3)[Gal(b1-4)]GlcNAc(b1-2)Man(a1-6)]Man(b1-4)GlcNAc(b1-4)GlcNAc
Summary of the method: (§1)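 Glycan array data came from 3228 arrays in the Consortium for Functional Glycomics database, and only arrays with an available protein sequence were kept. Glycan names were put into IUPAC-condensed notation, and columns mapping to the same glycan were averaged. The binding signal is a within-array Z-score, averaged across arrays of one protein sequence run at different concentrations or buffers and across linkers. A negative Z-score can be read as non-binding.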

Fuc(b1-3)GlcNAc = system: Fuc(b1-3)GlcNAc
Summary of the method: as §1

[2] = system: Gal(a1-3)Gal(b1-3)GlcNAc(b1-6)GalNAc
Summary of the method: as §1

Gal(a1-3)Gal(b1-3)GlcNAc = system: Gal(a1-3)Gal(b1-3)GlcNAc
Summary of the method: as §1

[3] = system: Gal(a1-3)Gal(b1-4)GlcNAc(b1-2)Man(a1-3)[Gal(a1-3)Gal(b1-4)GlcNAc(b1-2)Man(a1-6)]Man(b1-4)GlcNAc(b1-4)GlcNAc
Summary of the method: as §1

[4] = system: Gal(a1-3)Gal(b1-4)GlcNAc(b1-2)Man
Summary of the method: as §1

[5] = system: Fuc(a1-3)[Gal3S(b1-4)]GlcNAc6S
Summary of the method: as §1

Fuc(a1-4)GlcNAc = system: Fuc(a1-4)GlcNAc
Summary of the method: as §1

[6] = system: Fuc(a1-3)[Gal(b1-4)]GlcNAc(b1-3)Gal(b1-4)[Fuc(a1-3)]GlcNAc(b1-3)Gal(b1-4)[Fuc(a1-3)]GlcNAc
Summary of the method: as §1

[7] = system: Fuc(a1-3)[Gal(b1-4)]GlcNAc(b1-3)GalNAc
Summary of the method: as §1

[8] = system: Fuc(a1-3)[GalNAc(b1-4)]GlcNAc
Summary of the method: as §1

[9] = system: Gal(a1-3)Gal(b1-3)GlcNAc(b1-2)Man
Summary of the method: as §1

[10] = system: Gal(a1-3)Gal(b1-3)[Fuc(a1-4)]GlcNAc(b1-2)Man(a1-3)[Gal(a1-3)Gal(b1-3)[Fuc(a1-4)]GlcNAc(b1-2)Man(a1-6)]Man(b1-4)GlcNAc(b1-4)GlcNAc
Summary of the method: as §1

[11] = system: Fuc(a1-3)[Gal(b1-4)]GlcNAc(b1-3)Gal(b1-3)[Fuc(a1-4)]GlcNAc
Summary of the method: as §1

[12] = system: Fuc(a1-3)[Gal3S(b1-4)]GlcNAc
Summary of the method: as §1

[13] = system: Fuc(a1-3)[Neu5Ac(a2-3)]Gal(b1-4)GlcNAc(b1-3)GalNAc
Summary of the method: as §1

[14] = system: Fuc(a1-3)[Gal(b1-4)]GlcNAc(b1-2)Man
Summary of the method: as §1

[15] = system: Gal(a1-3)Gal(b1-3)GlcNAc(b1-2)Man(a1-3)[Gal(a1-3)Gal(b1-3)GlcNAc(b1-2)Man(a1-6)]Man(b1-4)GlcNAc(b1-4)GlcNAc
Summary of the method: as §1

[16] = system: Fuc(a1-3)[Gal(b1-4)]GlcNAc(b1-6)[Gal(b1-3)GlcNAc(b1-3)]Gal(b1-4)Glc
Summary of the method: as §1

Gal(a1-2)Gal = system: Gal(a1-2)Gal
Summary of the method: as §1

Q: For LcI (Legionella pneumophila), which “glycan array binding signal (z-score)” value [1] is on record?
A: 0.959

Q: And the “glycan array binding signal (z-score)” value (Fuc(b1-3)GlcNAc)?
A: 0.056

Q: And the “glycan array binding signal (z-score)” value [2]?
A: 4

Q: What about the “glycan array binding signal (z-score)” value (Gal(a1-3)Gal(b1-3)GlcNAc) of the same substance?
A: 4.41

Q: What about the “glycan array binding signal (z-score)” value [3] of the same substance?
A: 0.12

Q: And the “glycan array binding signal (z-score)” value [4]?
A: -0.012

Q: Which results are given for AgI/IIC123-GFP (Streptococcus mutans)?
A: glycan array binding signal (z-score) [5]: -0.143; glycan array binding signal (z-score) (Fuc(a1-4)GlcNAc): 6.16

Q: Which “glycan array binding signal (z-score)” value [6] does the source give for Actinohivin (Actinomycete K97) here?
A: -0.173

Q: What about the “glycan array binding signal (z-score)” value [7] of the same substance?
A: -0.169

Q: And the “glycan array binding signal (z-score)” value [8]?
A: -0.17

Q: What about the “glycan array binding signal (z-score)” value (Fuc(b1-3)GlcNAc) of the same substance?
A: -0.17

Q: What about the “glycan array binding signal (z-score)” value [9] of the same substance?
A: 0.041

Q: What about the “glycan array binding signal (z-score)” value [10] of the same substance?
A: 0.526

Q: What does the source list for “SpGH101 (Streptococcus pneumoniae), Q8DR60”?
A: glycan array binding signal (z-score) [1]: -0.202; glycan array binding signal (z-score) [11]: -0.148; glycan array binding signal (z-score) [12]: -0.161; glycan array binding signal (z-score) [13]: 0.764; glycan array binding signal (z-score) [10]: 0.17

Q: With Wza (Escherichia coli), P0A930 as the substance, how does the “glycan array binding signal (z-score)” value [14] read?
A: 0.907

Q: And the “glycan array binding signal (z-score)” value [12]?
A: -1.1

Q: And the “glycan array binding signal (z-score)” value [8]?
A: -1.12

Q: And the “glycan array binding signal (z-score)” value (Fuc(b1-3)GlcNAc)?
A: 1.51

Q: What about the “glycan array binding signal (z-score)” value [15] of the same substance?
A: 0.652

Q: “SiiE (Salmonella typhimurium), A0A0H3NVH0” was tested. Which “glycan array binding signal (z-score)” value [16] did it give?
A: 1.13

Q: And the “glycan array binding signal (z-score)” value (Gal(a1-3)Gal(b1-3)GlcNAc)?
A: 0.637

Q: What does the source list for Epa22?
A: glycan array binding signal (z-score) (Gal(a1-2)Gal): -0.244; glycan array binding signal (z-score) [9]: -0.377

Q: How did the “glycan array binding signal (z-score)” value [5] turn out when “AgI/II Vhelical-GFP (Streptococcus mutans)” was run?
A: -0.111

Q: And the “glycan array binding signal (z-score)” value (Fuc(a1-4)GlcNAc)?
A: 19.1

Q: What about the “glycan array binding signal (z-score)” value (Fuc(b1-3)GlcNAc) of the same substance?
A: -0.193

Q: What about the “glycan array binding signal (z-score)” value [9] of the same substance?
A: -0.049

Q: For BambL (Burhholderia ambifaria), Q0B4G1, which “glycan array binding signal (z-score)” value [11] is on record?
A: 1.03

Q: And the “glycan array binding signal (z-score)” value (Fuc(a1-4)GlcNAc)?
A: 6.86

Q: And the “glycan array binding signal (z-score)” value (Fuc(b1-3)GlcNAc)?
A: 4.1
